# KB-V1 cytotox: qHTS assay for MDR1-selective chemotherapeutics: Primary screen using the drug-selected MDR subline cells KB-V1 | KB-V1 MDR cells viability, CellTiter-Glo, 72 h | Potency, µM (highest dose often 46.1 µM), hits mostly cytotoxic | 400,000 tested, 3.4% active | AID 1347076, 2019; also: % is scaled to controls: 0 for no effect and ±100 for the full control effect; nearly all actives have a fitted effect of over 60% in size
#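 Cytotoxicity toward P-gp-expressing KB-V1 cells was determined as loss of CellTiter-Glo luminescence after 72 h at 37 degrees C. Compounds were tested in quantitative HTS format across a concentration range, with curves fitted to normalized data.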
# HepG2 tox: qHTS for Inhibitors of TGF-b: Cytotox Counterscreen | Potency, µM (titrated, usually from 46.1 µM), without a hit: top-dose activity change, negative = cytotoxicity, actives largely listed as cytotoxic | 410,000 tested, 0.76% active | HepG2 CAGA-GFP viability, ATP luminescence, 18 h | AID 588856, 2011
#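 CellTiter-Glo luminescence gave cytotoxicity after 18 hours at 37 degrees C. The cells were HepG2 CAGA-GFP in 1% FBS DMEM, stimulated with 500 pg/mL TGF-beta after compound addition. %Activity was normalised to no-cell wells (complete cell-killing) and DMSO (no toxicity), and curves were fitted and classified.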
# KB-3-1 cytotox: qHTS assay for MDR1-selective chemotherapeutics: Primary screen using the parental adenocarcinoma cell KB-3-1; KB-3-1 viability, CellTiter-Glo ATP luminescence, 72 h; Potency, µM (doses to about 46.1 µM), most hits filed as cytotoxic; 400,000 tested, 1.4% active; also: % is scaled to controls: 0 for no effect and ±100 for the full control effect; nearly all actives have a fitted effect of over 60% in size
#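 Cytotoxicity measured as CellTiter-Glo luminescence after 72 h at 37 C. Compound titrations were pinned onto drug-naive KB-3-1 parental adenocarcinoma cells grown in DMEM with 10% FBS, and normalized data fitted to concentration-response curves.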
# HT1080 IDH1KD tx: qHTS for induction of synthetic lethality in tumor cells producing 2HG: qHTS for the HT-1080-IDH1KD cell line. HT-1080 IDH1 knockdown viability, ATP luminescence, 48 h. Potency, µM (doses to about 46.1 µM), for inactives: top-dose activity, negative = toxicity, actives largely listed as cytotoxic. 360,000 tested, 2% active. AID 686971, 2013;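 also: 0% = DMSO wells and -100% = cell-free medium wells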
#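 Assay cells: HT-1080 with IDH1 knockdown, 750 per well, RPMI/5% FBS. Exposure: 48 h at 37 °C following 2 h pre-incubation. Read: CellTiter-Glo luminescence; fitted concentration-response, curve class assigned.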
# HT1080-NT tox: qHTS for induction of synthetic lethality in tumor cells producing 2HG: qHTS for the HT-1080-NT fibrosarcoma cell line; HT-1080-NT fibrosarcoma viability, CellTiter-Glo ATP luminescence, 48 h; Potency, µM (titrated, usually from 46.1 µM), for inactives: at the highest dose activity, negative = less viability, hits mostly cytotoxic; 360,000 tested, 1.6% active; AID 686970, 2013;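 also: NT is the 2HG producing partner of a matched IDH1 knockdown line; 0% = DMSO-treated cells and -100% = media-only wells without cells; nearly all actives have a fitted effect of over 55% in size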
#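 Viability by CellTiter-Glo luminescence after 48 h compound exposure at 37C of HT-1080-NT cells (750/well, RPMI, 5% FBS). % activity scaled between DMSO wells and medium-only wells, then curve-fitted and categorized by curve class.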
# TGFb SMAD3 inh: qHTS for Inhibitors of TGF-b | HepG2 CAGA-GFP TGF-b/SMAD3 reporter, GFP fluorescence, 18 h; TGF-beta stimulated, 500 pg/mL final | Potency, µM (doses to about 46.1 µM), for inactives: at the top dose activity, negative = inhibition, hits mostly inhibitors | 410,000 tested, 1.2% active | AID 588855, 2011; also: % is scaled to controls: 0 for no effect and ±100 for the full control effect; nearly all actives have a fitted effect of over 65% in size
#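 HEPG2 CAGA-GFP cells (1000/well, DMEM with 1% FBS) were pre-incubated 2 h at 37 degrees C, given compound by pin tool, then stimulated with TGF-beta at 500 pg/mL final for 18 h before per-cell GFP fluorescence imaging.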
# * marks the source's active call; other numbers are inactive results; i = inactive; ? = inconclusive; . = no result shown; ! = not confirmed by another sample. Shown are actives, neighbours in structure and some others; about 6.6% of the full set was active somewhere. Calls follow the shape of the dose curve; as a rule, active = well fitted curve in the direction sought with a large enough effect; inconclusive = small, poorly fitted or top-dose-only effect, or another doubt; inactive = no such curve, though single readings can be large; an effect the other way counts as inactive or inconclusive. Potency is read from the fitted curve at half-maximal effect.
SMILES,KB-V1 cytotox,HepG2 tox,KB-3-1 cytotox,HT1080 IDH1KD tx,HT1080-NT tox,TGFb SMAD3 inh
CC(C)(C)C(=O)Nc1ccc(/C=C/C(=O)c2ccco2)cc1,i,-15%,i,23µM*,?,?
Cc1nn(-c2ccccc2)c(C)c1NC(=O)COc1ccc(C#N)cc1,18µM*,-11%,i,3%,8%,-1%
COc1ccc(CC(=O)Nc2c(C(=O)Nc3ccccc3F)oc3ccccc23)cc1,i,-5%,i,.,.,-18%
CC1(C)Cc2nc3sc4c(=O)n(Cc5ccccc5)cnc4c3cc2CS1,8.2µM*,-11%,i,6%,3%,5%
CCOC(=O)c1cccc(NC(=O)c2cc3ccccn3n2)c1,i,-49%,i,.,.,-8%
Cc1cccc(-c2nc(C)c(CCNC(=O)C(=O)Nc3ccc(C)c(C)c3)s2)c1,i,-24%,i,.,.,3%
COc1ccc(OCC(=O)NC2CCCc3ccccc32)cc1 (configuration not stated),i,2%,i,-1%,-9%,-3%
Cc1cc(C)c(OCC(=O)N(Cc2cccc(F)c2)Cc2ccco2)c(C)c1,.,11µM*,.,.,.,-49%
c1ccc(CC2CCN(C3=Nc4cccc5cccc3c45)CC2)cc1,?,13µM*,i,21µM*,?,?
CCOC(=O)C1=C(CS(=O)(=O)c2ccc(F)c(C)c2)NC(=O)NC1c1ccccc1OC (configuration not stated),i,-28%,i,.,.,?
Cc1ccc(C(O)c2ccncc2)cc1 (configuration not stated),i,-14%,i,-9%,3%,12%
O=c1cc(-c2ccccc2Cl)oc2c(NS(=O)(=O)c3cc(Cl)cc(Cl)c3O)ccc(O)c12,18µM*,10µM*,?,?,3.3µM*,6.3µM*
O=C(Cc1cccc2ccccc12)N/N=C/c1ccc(O)c([N+](=O)[O-])c1,i,0%,i,-12%,-3%,7%
Clc1ccccc1N1CCN(Cc2c[nH]c3ccccc23)CC1,?,-49%,?,18µM*,?,16µM*
COc1ccc(NC(=O)CN(C)C(=O)CCSc2ccc(F)cc2)cc1,?,-24%,i,0%,-5%,0%
Cc1ccc(-n2c(SCC(=O)NCc3ccc(F)cc3)nc3c([nH]c4ccccc43)c2=O)cc1,i,0%,i,.,.,-18%
Cc1cc(C)cc(N(C)S(=O)(=O)c2nnc(NC(=O)COc3ccc(Cl)cc3)s2)c1,.,-14%,.,.,.,0%
COCCCNC(=O)/C(C#N)=C/c1ccc(F)cc1,i,-13%,i,25%,9%,-16%
CC(O/N=C/c1ccccc1OC(F)F)C(=O)Nc1cccc(S(=O)(=O)N2CCOCC2)c1 (configuration not stated),13µM*,8%,i,2%,2%,-26%
COc1cc2c(cc1OC)CN(CCC(=O)c1ccc(Br)cc1)CC2,i,-27%,i,23µM*,26µM*,?
Cc1ccc2c(=O)cc(C(=O)Nc3ccc(S(=O)(=O)N4CCCCCC4)cc3)oc2c1C,i,-7%,i,.,.,?
Cc1ccc2[nH]c(=O)c(CN(Cc3nnnn3Cc3ccccc3)C3CCCC3)cc2c1,i,-26%,i,4%,0%,1%
c1ccc(-c2nnc(CN3CCN(c4ccccc4)CC3)o2)cc1,?,-1%,i,0%,-1%,3%
O=C(CCl)N1N=C(c2cccs2)CC1c1ccco1 (configuration not stated),?,-89%,?,4.1µM*,5.2µM*,11µM*
CCN(CC)CCOC(=O)c1ccc(NC(=O)CCCN2C(=O)S/C(=C/c3ccc(OC)cc3)C2=S)cc1,i,-28%,i,12µM*,?,-7%
SMILES,KB-V1 cytotox,HepG2 tox,KB-3-1 cytotox,HT1080 IDH1KD tx,HT1080-NT tox,TGFb SMAD3 inh
COc1ccc(-c2noc(N3CCC(C(=O)N4CCN(c5ccccn5)CC4)CC3)n2)cc1,5.8µM*,-27%,i,-14%,-15%,-6%
CCOc1ccc(OCC)c(NC(=O)c2csc3c2CCCC3)c1,.,-9%,.,.,.,-14%
CC(=O)Nc1ccc(S(=O)(=O)NC2(C(F)(F)F)NC(=O)N(CCc3ccc(F)cc3)C2=O)cc1 (configuration not stated),i,13%,i,.,.,-4%
O=C1NNC(=O)C1c1ccccc1,i,9%,i,10%,0%,15%
CCCc1cc(=O)oc2cc3oc(C)c(C)c3cc12,15µM*,-37%,i,4%,11%,11%
CCOC(=O)c1c(C)oc2ncnc(N3CCN(c4cccc(Cl)c4)CC3)c12,?,-46%,?,.,.,11µM*
O=C1OC(c2ccccc2)(c2cc(Br)ccc2O)c2ccccc21 (configuration not stated),?,-183%,i,21µM*,16µM*,20µM*
CCN(CC)C(=O)c1sc2c(c1C)c(=O)n(-c1ccccc1)c(=O)n2CC(=O)N(CC)c1cccc(C)c1,i,-11%,i,.,.,-1%
CC(C)(C)c1ccc(-n2nc(C#N)c(Cl)cc2=O)cc1,?,6.3µM*,?,3.3µM*,7.3µM*,7.1µM*
O=C(Oc1c(CN2CCOCC2)cc(Cl)c2cccnc12)c1ccc(F)cc1,3.3µM*,-39%,5.8µM*,?,?,?
COc1ccc(N2C(=S)NC3N2C(=S)NC3(C)c2ccccc2)cc1 (configuration not stated),i,9%,?,12µM*,16µM*,?
CCC(C)Nc1ccc(NC(C)CC)cc1 (configuration not stated),?,13µM*!,?,9.2µM*,3.7µM*,11µM*!
Cc1ccc(-n2c(C)cc(C(=O)CSc3nncs3)c2C)cc1,?,-19%,23µM*,?,?,-19%

# Screening results (PubChem)
